# Experimental data taken from PubChem BioAssay.
# The source made the active and inactive calls. Unless noted, no rule for the calls is given here.
# Key:
# [1] = tested on: XIP peptide (Xip251-270) binding; experiment: small-molecule binders of XIP peptide, primary screen, biochemical, small-molecule microarray, fluorescence 635/667 nm, 0.1 µg/mL protein (AID 1182); settings: fluorescent protein binding, 635 nm, higher = more signal, called active from +8 up or from −8 down
# [2] = tested on: XIP peptide (Xip251-270); experiment: small-molecule binders of XIP peptide, primary screen, biochemical, small-molecule microarray, fluorescence 635/667 nm, 0.5 µg/mL protein (AID 1183); settings: small-molecule microarray binding, fluorescence 635 nm; higher = more signal
# [3] = Plasmodium falciparum growth inhibition, primary screen, strain 3D7, DAPI fluorescence, 100 nL (AID 1184);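 also: parasites grown inside human red blood cells in medium with human serum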; settings: P. falciparum 3D7 growth, 3 d, higher = more signal
# [4] = target: Homeobox protein Hox-A13 (Mus musculus) (UniProt Q62424); experiment: inhibitors of HoxA13-DNA binding, primary screen, biochemical, fluorescence polarization, labeled oligonucleotide (AID 1185); settings: 15 min, higher = more signal, called active from +8 up or from −8 down
# [5] = inhibitors of hydroxyurea-induced Chk1 phosphorylation, primary screen, imaging, HeLa, phospho-Chk1 antibody, percent positive cells (AID 1186); settings: hydroxyurea-induced phospho-Chk1 immunofluorescence imaging, higher = more signal
# [6] = inhibitors of hydroxyurea-induced Chk1 phosphorylation, primary screen, imaging, HeLa, phospho-Chk1 nuclear intensity (AID 1187); settings: hydroxyurea-induced phospho-Chk1 immunofluorescence imaging, higher = more signal
# Sequence of Homeobox protein Hox-A13 (Mus musculus) (Q62424 whole entry, looked up): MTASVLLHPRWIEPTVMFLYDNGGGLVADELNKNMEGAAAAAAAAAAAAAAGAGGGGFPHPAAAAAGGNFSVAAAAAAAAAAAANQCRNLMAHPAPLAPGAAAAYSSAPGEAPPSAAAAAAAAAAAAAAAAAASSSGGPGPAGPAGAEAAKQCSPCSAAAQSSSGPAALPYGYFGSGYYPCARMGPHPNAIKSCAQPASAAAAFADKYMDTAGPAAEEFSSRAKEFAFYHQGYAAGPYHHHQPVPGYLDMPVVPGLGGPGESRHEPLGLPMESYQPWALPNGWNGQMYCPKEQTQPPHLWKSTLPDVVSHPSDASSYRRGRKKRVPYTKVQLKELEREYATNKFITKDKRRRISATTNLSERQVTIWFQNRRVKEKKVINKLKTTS
Compound,composite z-score [1],composite z-score [2],z-score [3],z-score [4],z-score [5],z-score [6]
CC(C)[Si](C#C[Si](C(C)C)(C(C)C)C(C)C)(O[C@H](C)c1cn([C@H](CO)Cc2ccccc2)nn1)C(C)C,0.183 (inactive),0.348,0.67,-0.249 (inactive),-0.258 (inactive),-0.36 (inactive)
CCOC(=O)C[C@H]1[C@H](OC(=O)Cc2ccc3c(c2)OCO3)[C@@H](NC(=O)CC(C)C)c2cc(OCCCO)ccc2N1C(=O)Cc1ccc(OC)cc1,-0.107 (inactive),-0.311,0.0373,-3.35 (inactive),-0.839 (inactive),-0.401 (inactive)
[N-]=[N+]=Nc1ccccc1C[C@]1(C(=O)N2CCOCC2)N=C(c2ccc(OCCCO)cc2)O[C@H]1c1ccccc1,0.511 (inactive),0.748,-2.03,-5.32 (inactive),-0.47 (inactive),-0.106 (inactive)
COCCCNC(=O)[C@@]1(Sc2ccc(C)cc2)CC(=O)N(C2CCCCC2)[C@@H]1c1ccc(CO)cc1,-0.0795 (inactive),0.421,-0.715,-3.21 (inactive),0.317 (inactive),0.592 (inactive)
COc1ccc(NC(=O)O[C@H]2[C@H](OC(=O)Nc3ccccc3)[C@@H](OC(=O)Nc3ccccc3)[C@@H](OC)O[C@@H]2CO)cc1,0.551 (inactive),0.925,-2.47,-6.22 (inactive),-0.454 (inactive),-0.429 (inactive)
COc1cc2c(cc1OC)CN(C(=O)[C@@H]1[C@H]3C(=O)O[C@H](c4ccccc4)[C@H](c4ccccc4)N3[C@H](c3ccc(OCCO)cc3)[C@@]13C(=O)Nc1ccccc13)CC2,0.675 (inactive),0.742,-1.77,-8.07 (active),-0.118 (inactive),-0.256 (inactive)
COc1cc2c(cc1OC)CN(C(=O)[C@@H]1[C@H]3C(=O)O[C@H](c4ccccc4)[C@H](c4ccccc4)N3[C@H](c3ccc(OCCO)cc3)[C@@]13C(=O)Nc1ccc(C#CC4(O)CCCCCC4)cc13)CC2,0.784 (inactive),0.684,-2.06,3.75 (inactive),-0.124 (inactive),0.041 (inactive)
O=C1O[C@H](c2ccccc2)[C@H](c2ccccc2)N2[C@H]1[C@@H](C(=O)O)[C@]1(C(=O)Nc3ccc(C#CC4=CCCCC4)cc31)[C@H]2c1ccc(O)cc1,0.406 (inactive),0.617,-0.628,-5.74 (inactive),-0.0146 (inactive),-0.19 (inactive)
CCCCCCc1nc(C2CC2)cc2c1[Si](C(C)C)(C(C)C)OC2,-0.18 (inactive),0.259,-1.47,0.321 (inactive),-0.186 (inactive),-0.0437 (inactive)
COc1ccccc1CN1C(=O)c2ccccc2[C@](Cc2ccccc2I)(C(=O)NCC(F)(F)F)[C@@H]1c1ccc(CO)cc1,0.931 (inactive),0.909,-1.49,-4.98 (inactive),-0.0993 (inactive),-0.0597 (inactive)
COC(=O)[C@@]1(Cc2ccc(OC)cc2)[C@H]2c3cc(C(=O)N(C)C)n(Cc4ccc(Cl)c(C(F)(F)F)c4)c3C[C@H]2CN1C(=O)c1ccccc1,-0.0177 (inactive),0.267,-1.48,-3.47 (inactive),0.472 (inactive),0.127 (inactive)
O=C1C2C=CC(C(O)c3ccc(F)cc3)N(n3cnnc3)C2C(=O)N1Cc1ccccc1 (stereo not drawn),0.34 (inactive),0.854,-1.09,-0.994 (inactive),0.0044 (inactive),-1.28 (inactive)
COc1cc(OC)c(C(O)C2C=CC3C(=O)N(c4ccccc4)C(=O)C3N2Nc2ccccc2)cc1Br (stereo not drawn),1.02 (inactive),0.577,0.0461,-3.38 (inactive),-0.754 (inactive),-0.747 (inactive)
CC(C)(C)N1CC=CC23O[C@@H]4C=CCOC(=O)[C@@H]4[C@H]2C(=O)N(CCCCCCO)[C@@H]3C1=O (stereo partly drawn),-0.196 (inactive),0.448,-0.429,-4.45 (inactive),-0.156 (inactive),-0.43 (inactive)
C=CCN1C(=O)[C@@]2(O[C@@H](CCn3cc([C@H](O)c4ccccc4)nn3)[C@H]([Si](C)(C)c3ccc(OC)cc3)[C@H]2C)c2cc(N3CCC3=O)ccc21,-0.0195 (inactive),-0.114,-2.1,-5.38 (inactive),-0.108 (inactive),0.582 (inactive)
C=CC1c2cc(O)c(OC)cc2CCN1Cc1cc2c(cc1Br)OCO2 (stereo not drawn),1.31 (inactive),0.962,-2.14,-5.73 (inactive),-0.103 (inactive),-0.0965 (inactive)
COC(=O)[C@H](Cc1ccccc1)N1CC(/C=C/C2CC2)=C[C@H]1[C@H](O)Cc1ccccc1,0.444 (inactive),0.337,-1.65,-5.54 (inactive),-0.45 (inactive),-0.749 (inactive)

Compound,composite z-score [1],composite z-score [2],z-score [3],z-score [4],z-score [5],z-score [6]
O=C1NC(=O)C2C1C=CC(C(O)c1ccco1)N2Nc1ccccn1 (stereo not drawn),-0.409 (inactive),-0.195,1.36,-3.55 (inactive),0.0556 (inactive),-0.0488 (inactive)
COc1ccc(CCNC(=O)[C@@H]2c3ccccc3C(=O)N(Cc3cc(C(F)(F)F)cc(C(F)(F)F)c3)[C@H]2c2ccc(CO)cc2)cc1,0.381 (inactive),0.649,-1.17,-2.92 (inactive),-0.198 (inactive),0.173 (inactive)
C[C@@H]1NC(=O)[C@@]23C(=O)N[C@@H](Cc4ccccc4)C2[C@H](C)[C@@]2(C)O[C@H]2C3/C=C/C/C=C\CNC(=O)[C@@H]2CCCN2C1=O (stereo partly drawn),-0.85 (inactive),-0.103,0.934,-3.68 (inactive),-0.0354 (inactive),0.186 (inactive)
COCCOC(=O)N1C(=O)[C@@]2(c3cc(C#CCNC(N)=O)ccc31)[C@H](C(=O)N1CCc3cc(OC)c(OC)cc3C1)[C@H]1C(=O)O[C@H](c3ccccc3)[C@H](c3ccccc3)N1[C@@H]2c1ccccc1OCCO,1.53 (inactive),0.498,-2.2,0.577 (inactive),0.0782 (inactive),0.147 (inactive)
COCCOC(=O)N1C(=O)[C@@]2(c3cc(C#Cc4ccc(OC)cc4)ccc31)[C@H](C(=O)Nc1nc3ccccc3s1)[C@H]1C(=O)O[C@H](c3ccccc3)[C@H](c3ccccc3)N1[C@@H]2c1ccc(OCCO)cc1,0.127 (inactive),0.623,-1.69,2.34 (inactive),0.0676 (inactive),0.0745 (inactive)
OCC1CC(c2ccccc2)=NO1 (stereo not drawn),-0.336 (inactive),-0.118,0.308,0.0368 (inactive),-0.582 (inactive),-0.0558 (inactive)
C#CCN([C@@H](Cc1ccc(O)cc1)C(=O)OC)[C@@H](/C=C/C1CC1)[C@H](O)Cc1ccccc1,-0.297 (inactive),-0.331,0.501,-7.49 (inactive),-0.453 (inactive),-0.368 (inactive)
COc1cc(OC)c(C(O)C2C=CC3C(=O)N(C)C(=O)C3N2NC(=O)OC(C)(C)C)cc1Br (stereo not drawn),-0.121 (inactive),0.759,-0.107,-2.6 (inactive),0.111 (inactive),-0.0533 (inactive)
COc1ccccc1CN1C(=O)c2ccccc2[C@@]2(Cc3ccccc3N(CC(F)(F)F)C2=O)[C@@H]1c1ccc(CO)cc1,0.182 (inactive),0.555,-0.384,-0.814 (inactive),0.149 (inactive),0.312 (inactive)
COCCOC(=O)N1C(=O)[C@@]2(c3cc(C#CC4=CCCCC4)ccc31)[C@H](C(=O)N1CCCCCCC1)[C@H]1C(=O)O[C@H](c3ccccc3)[C@H](c3ccccc3)N1[C@@H]2c1ccc(O)cc1,0.179 (inactive),0.695,-1.72,2.25 (inactive),-0.525 (inactive),-0.932 (inactive)
[N-]=[N+]=NCc1ccccc1C[C@@]1(C(=O)N2CCCCC2)N=C(c2ccc(OCCCO)cc2)O[C@@H]1c1ccccc1,-0.194 (inactive),0.434,-2.38,-4.86 (inactive),-0.219 (inactive),-0.234 (inactive)
Cc1cc(C)c(C(O)C2C=CC3C(=O)N(c4ccccc4)C(=O)C3N2Nc2ccc(C(C)C)cc2)c(C)c1 (stereo not drawn),1.21 (inactive),0.736,-0.701,-3.21 (inactive),0.609 (inactive),0.335 (inactive)
NC(=O)NCC#Cc1ccc2c(c1)[C@]1(C(=O)N2)[C@H](C(=O)O)[C@H]2C(=O)O[C@H](c3ccccc3)[C@H](c3ccccc3)N2[C@@H]1c1ccc(OCCO)cc1,-0.316 (inactive),0.419,-0.46,-6.34 (inactive),0.242 (inactive),0.615 (inactive)
C=CCN1Cc2ccccc2[C@H]2OC(c3ccc(OCCCO)cc3)=N[C@@]2(CC=C)C1=O,0.808 (inactive),0.746,-2.15,-3.06 (inactive),-0.39 (inactive),-0.0236 (inactive)
CC1=C[C@@]2(CO)C(=O)[C@]3(CO3)[C@@H]1[C@H]1[C@]2(C)C=C(CO)C(=O)[C@]12CO2,0.188 (inactive),0.454,-1.27,-4.58 (inactive),-0.441 (inactive),-0.35 (inactive)
C=C(/C(=C/C[C@H](OC(C)=O)c1cccc(OCCO)c1)c1cnc2ccccc2c1)C(C)C,-0.328 (inactive),-0.179,-1.28,-4.29 (inactive),-0.192 (inactive),-0.139 (inactive)
